{
  "source": "PubChem BioAssay (NCATS)",
  "note": "Records with an inconclusive call do not appear. Entries that show only a call come without a potency. Active and inactive are the calls of the source. Calls come from the whole dose curve; as a rule, active = well fitted inhibition curve with a large enough effect; inconclusive = small, poorly fitted or top-dose-only effect; inactive = flat fitted curve, though single readings scatter.",
  "data": [
    {"biological_target": "Calcium and integrin-binding protein 1 (Homo sapiens) (UniProt Q99828)", "sequence (Q99828 whole entry, looked up)": "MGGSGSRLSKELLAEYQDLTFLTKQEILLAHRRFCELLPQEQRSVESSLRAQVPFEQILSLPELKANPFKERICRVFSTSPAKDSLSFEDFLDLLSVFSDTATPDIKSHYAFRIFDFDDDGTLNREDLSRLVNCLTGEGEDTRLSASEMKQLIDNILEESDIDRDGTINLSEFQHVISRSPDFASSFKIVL", "experiment": "Primary qHTS for Identification of Calcium Integrin Binding Protein 1 (CIB1) Competitor (AID 1508620); note: top concentration of the series differs between compounds", "conditions": "CIB1-GST / FITC-alphaIIb peptide fluorescence polarization; series mostly up to 114 µM", "how_it_was_run": "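Fluorescence polarization competition: GST-tagged CIB1 (1 uM final) preincubated with compound 15 min at room temperature, then FITC-labelled alphaIIb peptide (100 nM final) added. After 15 min at room temperature, polarization read at Ex 480/Em 540.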", "values": [
      {"compound": "O=C(Cc1nnc(-c2nc3ccccc3[nH]2)o1)Nc1cc(C(F)(F)F)ccc1Cl", "Potency": "inactive"},
      {"compound": "CC(=O)Nc1cccc(S(=O)(=O)N2CCCN(S(=O)(=O)c3ccc4c(c3)OCCO4)CC2)c1", "Potency": "inactive"},
      {"compound": "Cc1ccc(CNc2ccc(N3CCN(C)CC3=O)cc2)cc1", "Potency": "inactive"},
      {"compound": "Cc1cc(C)nc(NC(=S)N2CCN(c3ccc4cnccc4c3)CC2)c1", "Potency": "inactive"},
      {"compound": "O=C(O)c1c(-c2ccccc2)no[n+]1[O-]", "Potency": "inactive"},
      {"compound": "Cc1ccc2nc3sc(C(=O)NC4CCCCC4)cc3cc2c1", "Potency": "inactive"},
      {"compound": "Cc1cc(N[S+](=O)([O-])c2cc3c(cc2F)NC(=O)CC3)ccc1Br", "Potency": "inactive"},
      {"compound": "FC(F)(F)c1ccc(N2CCN(C(=S)Nc3ccccn3)CC2)cc1", "Potency": "inactive"},
      {"compound": "N#Cc1nc(Nc2cc(F)cc(F)c2)c2ncn(CCO)c2n1", "Potency": "inactive"},
      {"compound": "Cc1ccc(N2CCN(C(=S)Nc3cc(C)ccn3)CC2)cc1", "Potency": "inactive"},
      {"compound": "CCn1cnc2c(NCc3cccnc3)nc(C#N)nc21", "Potency": "inactive"},
      {"compound": "O=C(COc1ccc(F)cc1)NCCc1nc2ccccc2[nH]1", "Potency": "inactive"},
      {"compound": "CC(C)(C)OC(=O)NCc1nnc(-c2cc3ccccc3[nH]2)s1", "Potency": "inactive"},
      {"compound": "O=S(=O)(c1ccc2c(c1)OCCO2)N1CCN(S(=O)(=O)c2cc(F)c(F)cc2F)CC1", "Potency": "inactive"},
      {"compound": "CC(=O)Nc1ccc(OC2=NS(=O)(=O)c3ccccc32)cc1", "Potency": "inactive"},
      {"compound": "CC(C)(C)NS(=O)(=O)c1cccc(Nc2nn3c(=O)c4ccccc4nc3s2)c1", "Potency": "inactive"},
      {"compound": "Cc1cc(C=CC#N)cc(C)c1Nc1nc(Nc2ccc3scnc3c2)c2[nH]cnc2n1", "Potency": "inactive"},
      {"compound": "Nc1cc(NC(=O)Nc2nnc(-c3ccncc3)s2)ccc1Cl", "Potency": "inactive"},
      {"compound": "Cc1cc2c(s1)c1cnn(Cc3cccc(C(F)(F)F)c3)c(=O)c1n2C", "Potency": "inactive"},
      {"compound": "O=C(Nc1cncc(Cc2ccccc2)c1)c1ccc(-c2cccc([N+](=O)[O-])c2)o1", "Potency": "inactive"},
      {"compound": "Nc1ccc2c(c1)C(=O)NS2(=O)=O", "Potency": "inactive"},
      {"compound": "Cc1ccc(OCCn2c(CCNC(=O)c3ccc(Cl)cc3)nc3ccccc32)cc1", "Potency": "inactive"},
      {"compound": "CC(C)(C)OC(=O)N1CCN(c2cnc(NCc3ccc(-c4ccc(C#N)cc4)o3)cn2)CC1", "Potency": "inactive"},
      {"compound": "Cc1nnc(-c2cnn(C)c2N)n1CCCc1cccnc1", "Potency": "inactive"},
      {"compound": "COc1ccc(-c2csc(N3CCC(C(N)=O)CC3)n2)cc1OC", "Potency": "inactive"},
      {"compound": "O=C(COC(=O)CNC(=O)c1ccccc1)Nc1cc(C(F)(F)F)ccc1Cl", "Potency": "inactive"},
      {"compound": "CCOc1ccc(CCNC(=O)c2ccc3[nH]ccc3c2)cc1OCC", "Potency": "inactive"},
      {"compound": "O=C(NCCc1nc2ccccc2n1CCOc1cc(F)ccc1F)C1CCCCC1", "Potency": "inactive"},
      {"compound": "O=C(NC1CCCc2c1cnn2-c1ccc(F)cc1F)c1ccccc1", "note": "(centres undefined)", "Potency": "inactive"},
      {"compound": "Clc1cccc(-c2ccc3ncnc(NCc4cccnc4)c3c2)c1", "Potency": "inactive"},
      {"compound": "O=S1(=O)N=C(Oc2ccc(-c3ccccc3)cc2)c2ccccc21", "Potency": "inactive"},
      {"compound": "COc1ccc(C2Nc3ccccc3C(=O)N2Cc2ccccn2)cc1COc1ccc(NC(C)=O)cc1", "note": "(centres undefined)", "Potency": "inactive"},
      {"compound": "O=C1CCCC2=C1C1(CCCC1)N=C(Nc1nc3cc4ccccc4cc3o1)N2", "Potency": "inactive"},
      {"compound": "N#Cc1nc(Nc2ccc3ccccc3c2)nc(NC2CCCC2)n1", "Potency": "inactive"},
      {"compound": "Cc1ccc(NS(=O)(=O)c2cc3c(cc2Cl)NC(=O)C3)cc1C", "Potency": "inactive"},
      {"compound": "COc1cccc(CNc2ccc(S(=O)(=O)Nc3nccs3)cc2)c1O", "Potency": "inactive"},
      {"compound": "O=C1Nc2ccccc2/C1=C\\c1ccc(O)cc1", "Potency": "inactive"},
      {"compound": "N=c1c2c(ccn1CCCCc1ccccc1)Oc1ccc3ccccc3c1C2c1ccccc1", "note": "(centres undefined)", "Potency": "inactive"},
      {"compound": "O=C(C1CCN(c2nc(-c3ccc(Br)cc3)cs2)CC1)N1CCNCC1", "Potency": "inactive"}
    ]}
  ]
}
